# Screening results deposited in PubChem BioAssay by The Scripps Research Institute Molecular Screening Center.
# An excerpt weighted towards active compounds, which were near 3.5% of everything screened.
# GPR151 activ: activators of human GPR151; Q8TDV0; AID 1508602; PathHunter beta-arrestin GPR151 cells, luminescence; activation, % at 11.2 µM; hit rate 1% among 650,000; in the data active = activation above about 4.9%;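 also: 0% = median of compound wells and 100% = cells with positive control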
# TEAD-YAP inh: TEAD-YAP interaction inhibition; inhibition, % at 9.12 µM; hit rate 1.4% among 640,000; AID 1259422; HEK-TIYL cells, TEAD-Gal4/YAP UAS-luciferase luminescence; in the data active = inhibition above about 32%;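 also: 0% = median of test compound wells and 100% = reference inhibitor wells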
# FBW7 act: human FBW7 E3 ligase activation, primary screen. Q969H0. AlphaScreen FBW7–phospho-cyclin E peptide binding, activator screen. normalized activity (activation), % at 26.1 µM. hit rate 0.13% among 650,000; in the data active = normalized activity above about 1.9%;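 also: purified mutant Fbw7 with reduced substrate affinity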
# MITF primary: inhibitors of human MITF | inhibition, % at 2.6 µM | hit rate 0.91% among 650,000 | O75030 | AlphaScreen MITF homodimerization, bead proximity signal; in the data active = inhibition above about 50%;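 also: 0% = vehicle wells with protein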
# An asterisk follows results filed as active.
SMILES,GPR151 activ,TEAD-YAP inh,FBW7 act,MITF primary
Cc1cccc(N(CC(=O)NC2CCCCC2)S(C)(=O)=O)c1C,0,-8,0,-1
c1cnn(CCCNc2nncc(-c3ccc4c(c3)OCO4)n2)c1,0,85*,1,-14
O=C(CSc1ncccc1C(=O)O)Nc1ccc2c(c1)OCCO2,0,63*,0,-1
CCc1nc(SCC(=O)Nc2c(C)[nH]c(=O)[nH]c2=O)c2c3c(sc2n1)CCCC3,0,2,0,-4
COc1ccc(-c2cnc3ccc(N[C@H](CO)C(C)C)nn23)c(OC)c1,0,-17,2.0*,-5
N#CC1=C(N)OC2=C(C(=O)CC(c3ccco3)C2)C1c1ccc(F)cc1F (centres undefined),1,1,0,-10
CCOC(=O)C1=C(C)N=c2s/c(=C\c3cc4c(cc3OC)CCCC4)c(=O)n2C1c1c(OC)ccc2ccc(OC)cc12 (centres undefined),3,-8,0,-3
O=S(=O)(Nc1cccc(-c2ccc3nncn3n2)c1)c1cccc(C(F)(F)F)c1,-1,-8,0,16
COc1cccc(OCCn2cncn2)c1,-1,4,1,11
CCC1CCC2(CC1)SCC(=O)N2c1ccccc1 (centres undefined),5,2,0,7
Cc1cc(C)n2c(=O)c3cc(F)ccc3nc2c1C#N,-1,9,0,-7
CCC(Sc1nc2ccccc2c(=O)n1CCc1ccc(OC)c(OC)c1)C(=O)N1CCOCC1 (centres undefined),-1,11,0,11
Cc1ccc(-n2ncc3c(N4CCCCC4)ncnc32)cc1C,-4,73*,0,10
CS(=O)(=O)c1ccc(-c2ccc3c(c2)CC(CNC(=O)/C=C/c2cccnc2)O3)cc1 (centres undefined),1,39*,0,-1
COc1cccc(Cc2nc3c(OC)cc(-c4cn[nH]c4)cc3c(=O)[nH]2)c1,1,30,0,-1
O=C(Nc1ccc(O)cc1)c1scc2c1CCCC2,-2,68*,0,0
COc1ccccc1CNC(=O)c1ccc(N2CCCCC2)c([N+](=O)[O-])c1,0,-6,0,0
c1ccc(-c2cc(N3CCc4ccccc4C3)nc(-c3ccccn3)n2)nc1,1,69*,-1,85*
c1ccc(CN2CCC(Nc3nc(NCc4cccnc4)nc4nc[nH]c34)CC2)cc1,-2,12,0,13
CCOc1ccccc1N(C)S(=O)(=O)c1ccc2[nH]cc(C(=O)NCc3cccnc3)c(=O)c2c1,0,63*,0,15
c1csc(CNc2ncnc3sccc23)c1,1,32*,0,4
O=C1NC(=O)C(=Cc2cc(O)c(O)c(Br)c2)C(=O)N1,2,4,0,58*
COc1cccc(/C=N/N2C(=O)CSC2=S)c1O,0,-13,-2,77*
CCOC(=O)c1[nH]c2c(c1C)C(=O)CC(c1cccs1)C2 (centres undefined),0,52*,0,2
CCC(C)NC(=O)CSc1nc2ccsc2c(=O)n1-c1ccc(F)cc1 (centres undefined),1,1,0,1
SMILES,GPR151 activ,TEAD-YAP inh,FBW7 act,MITF primary
CC(C)n1cnc2c(Nc3ccccc3)nc(Nc3ccc(N4CCOCC4)cc3)nc21,1,-24,0,3
COc1ccc(-c2cnc(NC3CC3)nc2)cc1,-8,38*,0,10
N#Cc1c(NC(=O)c2cc([N+](=O)[O-])ccc2Cl)sc2c1CCCC2,2,49*,0,9
CCN(CC)c1nc(Nc2ccc(N3CCOCC3)cc2)nc(Nc2nc3ccccc3n2C)n1,-1,22,0,-1
Cc1ccc(NC(=O)O/N=C\c2ccc(N(C)C)cc2)cc1,1,34*,0,-21
COc1ccccc1NC(=O)c1c(Cl)nc(Cl)c(Cl)c1Cl,1,64*,1,8
COc1ccc(-c2cc(C(=O)N/N=C(\C)c3ccc(Cl)cc3)[nH]n2)cc1,0,20,0,0
COc1cc(/C=C/C(=O)C(C)(C)O)cc(OC)c1OC,1,16,0,-1
O=c1c(O)cc([C@H]2Oc3cc(O)cc(O)c3C[C@H]2O)cc2c([C@H]3Oc4cc(O)cc(O)c4C[C@@H]3O)cc(O)c(O)c12,-1,-6,0,76*
C=C1C2(C(=O)Nc3ccc(F)c(F)c3)CCC(C2)C1(C)C (centres undefined),0,-1,0,-15
CCOC(=O)N1CCN(S(=O)(=O)c2ccc(C(=O)Nc3ccc4nc(C)sc4c3)cc2)CC1,0,27,0,10
Cc1cc(C(=O)COC(=O)c2cccc(NS(C)(=O)=O)c2)c(C)n1CC1CCCO1 (centres undefined),2,58*,0,4
CC(=O)N(C1=C(N(C)C)C(=O)c2ccccc2C1=O)c1cc(C)cc(C)c1,-3,85*,0,13
Cc1cc(=O)n(C(NC(=O)c2ccccc2)C(=O)c2ccccc2)c(=S)[nH]1 (centres undefined),3,-4,0,-1
CN(Cc1ccccc1)C(=O)c1cnn2c1NC(c1cccs1)CC2C(F)(F)F (centres undefined),0,-17,0,0
O=C(O)c1cccc(Nc2nc(-c3ccc(O)c(O)c3)cs2)c1,0,15,0,80*
CCOc1cc(C2C(C(=O)Nc3ccccc3)=C(C)Nc3ncnn32)ccc1OCc1ccccc1 (centres undefined),-1,4,1,2
